# Test results as given in PubChem BioAssay (NCI).
# Compounds without any hit were thinned out: in the full panel of roughly 79,000, 15% have a hit. Unmarked numbers belong to inactive results. Calls of active or inactive are those of the source. No stated cut-off is given here; in the data, active means growth inhibition above about 70%; inactive means the rest.
# Experiments:
# [1] = NCI Yeast Anticancer Drug Screen. Data for the rad52 strain (AID 147);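 further: 0% = growth of vehicle-treated control cultures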; settings: S. cerevisiae rad52 mutant growth inhibition, hits give high values
# Procedure, shortened: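 The repair-mutant yeast strain was incubated with compounds, then growth was read and inhibition derived relative to vehicle.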
# [2] = NCI Yeast Anticancer Drug Screen. Data for the wt1 strain (AID 149);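 further: 0% = growth of vehicle-treated wt1 cultures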; settings: S. cerevisiae wt1 strain (SPY 50644) growth inhibition, hits give high values
# Procedure, shortened: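 Each compound is tested on wt1 yeast and the loss of growth versus vehicle gives the inhibition value.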
# [3] = NCI Yeast Anticancer Drug Screen. Data for the rad50EPP+ strain (AID 151);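 further: 0% = growth of vehicle-treated control cultures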; settings: S. cerevisiae rad50 mutant strain, hits give high values
# Procedure, shortened: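 Vehicle-normalised growth inhibition; rad50EPP+ yeast strain, altered in DNA damage repair, compound-treated.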
# [4] = NCI Yeast Anticancer Drug Screen. Data for the mgt1 strain (AID 153); settings: S. cerevisiae mgt1 mutant growth inhibition, hits give high values
# Procedure, shortened: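 Vehicle-normalized growth inhibition is determined in mgt1 yeast, a strain selected for a defined alteration in DNA repair or cell cycle control.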
# [5] = NCI Yeast Anticancer Drug Screen. Data for the rad50 strain (AID 155);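 further: 0% = growth of vehicle-only cultures of the same strain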; settings: S. cerevisiae rad50 strain growth inhibition, hits give high values
# Procedure, shortened: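 Vehicle-treated cultures provide the reference for the growth inhibition reported for compound-exposed, repair-deficient yeast.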
# [6] = NCI Yeast Anticancer Drug Screen. Data for the mec2-1 strain (AID 157); settings: S. cerevisiae mec2-1 strain, hits give high values
# Procedure, shortened: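 Mutant yeast (mec2-1) grown with compound; growth inhibition relative to vehicle control reported.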
# [7] = NCI Yeast Anticancer Drug Screen. Data for the rad14 strain (AID 159);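 further: 0% = growth of vehicle-treated control cultures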; settings: S. cerevisiae rad14 strain growth inhibition, hits give high values
# Procedure, shortened: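 Inhibition of growth is reported for a repair-deficient yeast mutant following compound treatment, calculated relative to cultures that received vehicle.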
# [8] = NCI Yeast Anticancer Drug Screen. Data for the sgs1 mgt1 strain (AID 161);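 further: 0% = growth of cultures given vehicle only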; settings: S. cerevisiae sgs1 mgt1 strain, hits give high values
# Procedure, shortened: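 Yeast cells carrying a defined DNA-repair defect were exposed to test compounds. Growth inhibition was measured relative to vehicle-treated controls.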
# [9] = NCI Yeast Anticancer Drug Screen. Data for the CLN2oe strain (AID 163);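 further: 0% = growth of vehicle-only control cultures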; settings: S. cerevisiae CLN2oe strain, hits give high values
# Procedure, shortened: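 Compounds are applied to yeast harbouring a defined cell-cycle control change; reduced growth compared with vehicle-treated controls gives the value.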
# [10] = NCI Yeast Anticancer Drug Screen. Data for the cln2 rad14 strain (AID 165);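 further: 0% = growth equal to vehicle treated cultures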; settings: S. cerevisiae cln2 rad14 strain, hits give high values
# Procedure, shortened: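 Readout is yeast growth inhibition versus vehicle-treated controls, using a strain with cln2 and rad14 alterations exposed to compound.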
# [11] = NCI Yeast Anticancer Drug Screen. Data for the bub3 strain (AID 167); settings: S. cerevisiae bub3 mutant strain, hits give high values
# Procedure, shortened: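 Mutant yeast screening strain plus compound; vehicle-treated cultures serve as the 0% inhibition reference.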
# [12] = NCI Yeast Anticancer Drug Screen. Data for the wt2 strain (AID 169); settings: S. cerevisiae wt2 strain growth inhibition, hits give high values
# Procedure, shortened: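 Against vehicle-treated controls, the growth of yeast exposed to each compound was compared, and the inhibition was recorded.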
# [13] = NCI Yeast Anticancer Drug Screen. Data for the mlh1 strain (AID 171);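 further: 0% = growth of vehicle-treated control cultures of the same strain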; settings: S. cerevisiae mlh1 strain growth inhibition, hits give high values
# Procedure, shortened: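 Measured: yeast growth. Reference: vehicle-treated controls. Organism: strain with a defined alteration affecting DNA damage repair or cell cycle control, treated with compound.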
# [14] = NCI Yeast Anticancer Drug Screen. Data for the sgs1 strain (AID 173);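 further: 0% = growth of vehicle-only control cultures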; settings: S. cerevisiae sgs1 mutant, hits give high values
# Procedure, shortened: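 Each compound was added to cultures of the altered yeast strain. Growth was recorded, and inhibition was derived by comparison with vehicle controls.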
# [15] = NCI Yeast Anticancer Drug Screen. Data for the mlh1 rad18 strain (AID 175); settings: S. cerevisiae mlh1 rad18 strain growth inhibition, hits give high values
# Procedure, shortened: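 Genetically defined yeast (DNA repair-deficient) exposed to compounds; growth inhibition determined relative to vehicle.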
# [16] = NCI Yeast Anticancer Drug Screen. Data for the rad18 strain (AID 177); settings: S. cerevisiae rad18 mutant growth inhibition, hits give high values
# Procedure, shortened: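 Vehicle-treated cultures served as the baseline for scoring compound-induced growth inhibition in DNA-repair-mutant yeast.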
# [17] = at 5.0 µM (retest, dose inferred, filed as 0.5)
# [18] = at 50.0 µM (retest, dose inferred, filed as 5.0)
smiles,measurement,setting,value
CC(=O)OCc1ccc(O)c(C=O)c1,growth inhibition,[1]; at 1.2 µM,1%
same,growth inhibition,[1]; at 3.7 µM,1%
same,growth inhibition,[1]; at 11.0 µM,-10%
same,growth inhibition,[1]; at 33.0 µM,18%
same,growth inhibition,[1]; at 100.0 µM,57%
same,growth inhibition,[2]; at 1.2 µM,-26%
same,growth inhibition,[2]; at 3.7 µM,-4%
same,growth inhibition,[2]; at 11.0 µM,-23%
same,growth inhibition,[2]; at 33.0 µM,8%
same,growth inhibition,[2]; at 100.0 µM,18%
same,growth inhibition,[3]; at 1.2 µM,-6%
same,growth inhibition,[3]; at 3.7 µM,-2%
same,growth inhibition,[3]; at 11.0 µM,-10%
same,growth inhibition,[3]; at 33.0 µM,14%
same,growth inhibition,[3]; at 100.0 µM,60%
same,growth inhibition,[4]; at 1.2 µM,-24%
same,growth inhibition,[4]; at 3.7 µM,-17%
same,growth inhibition,[4]; at 11.0 µM,-18%
same,growth inhibition,[4]; at 33.0 µM,6%
same,growth inhibition,[4]; at 100.0 µM,25%
same,growth inhibition,[5]; at 1.2 µM,-5%
same,growth inhibition,[5]; at 3.7 µM,-20%
same,growth inhibition,[5]; [17],16%
same,growth inhibition,[5]; at 11.0 µM,10%
same,growth inhibition,[5]; at 33.0 µM,6%
same,growth inhibition,[5]; [18],66%
same,growth inhibition,[5]; at 50.0 µM,77.5% (active)
same,growth inhibition,[5]; at 100.0 µM,59%
same,growth inhibition,[6]; at 1.2 µM,-13%
same,growth inhibition,[6]; at 3.7 µM,-13%
same,growth inhibition,[6]; [17],0%
same,growth inhibition,[6]; at 11.0 µM,-29%
same,growth inhibition,[6]; at 33.0 µM,-11%
same,growth inhibition,[6]; [18],41%
same,growth inhibition,[6]; at 50.0 µM,56.9%
same,growth inhibition,[6]; at 100.0 µM,35%
same,growth inhibition,[7]; at 1.2 µM,-5%
same,growth inhibition,[7]; at 3.7 µM,-2%
same,growth inhibition,[7]; at 11.0 µM,2%
same,growth inhibition,[7]; at 33.0 µM,14%
same,growth inhibition,[7]; at 100.0 µM,81% (active)
same,growth inhibition,[8]; [17],36%
same,growth inhibition,[8]; [18],89% (active)
same,growth inhibition,[8]; at 50.0 µM,62.5%
same,growth inhibition,[9]; at 1.2 µM,-5%
same,growth inhibition,[9]; at 3.7 µM,1%
same,growth inhibition,[9]; at 11.0 µM,11%
same,growth inhibition,[9]; at 33.0 µM,-12%
same,growth inhibition,[9]; at 100.0 µM,-2%
same,growth inhibition,[10]; [17],15%
same,growth inhibition,[10]; [18],30%
same,growth inhibition,[10]; at 50.0 µM,49.7%
same,growth inhibition,[11]; at 1.2 µM,-7%
same,growth inhibition,[11]; at 3.7 µM,-7%
same,growth inhibition,[11]; [17],25%
same,growth inhibition,[11]; at 11.0 µM,-7%
same,growth inhibition,[11]; at 33.0 µM,-8%
same,growth inhibition,[11]; [18],82% (active)
same,growth inhibition,[11]; at 50.0 µM,2.85%
same,growth inhibition,[11]; at 100.0 µM,-11%
same,growth inhibition,[12]; at 1.2 µM,-36%
same,growth inhibition,[12]; at 3.7 µM,-30%
same,growth inhibition,[12]; at 11.0 µM,-28%
same,growth inhibition,[12]; at 33.0 µM,-11%
same,growth inhibition,[12]; at 100.0 µM,32%
same,growth inhibition,[13]; at 1.2 µM,0%
same,growth inhibition,[13]; at 3.7 µM,-7%
same,growth inhibition,[13]; at 11.0 µM,-5%
same,growth inhibition,[13]; at 33.0 µM,24%
same,growth inhibition,[13]; at 100.0 µM,30%
same,growth inhibition,[14]; at 1.2 µM,-11%
same,growth inhibition,[14]; at 3.7 µM,-5%
same,growth inhibition,[14]; at 11.0 µM,10%
same,growth inhibition,[14]; at 33.0 µM,34%
same,growth inhibition,[14]; at 100.0 µM,63%
same,growth inhibition,[15]; [17],26%
same,growth inhibition,[15]; [18],61%
same,growth inhibition,[15]; at 50.0 µM,48.7%
same,growth inhibition,[16]; at 1.2 µM,-13%
same,growth inhibition,[16]; at 3.7 µM,9%
same,growth inhibition,[16]; at 11.0 µM,54%
same,growth inhibition,[16]; at 33.0 µM,83% (active)
same,growth inhibition,[16]; at 100.0 µM,89% (active)
S=C(Nc1ccc(Cl)c(Cl)c1)SCc1ccc2c(c1)OCO2,growth inhibition,[1]; at 1.2 µM,6%
same,growth inhibition,[1]; at 3.7 µM,54%
same,growth inhibition,[1]; at 11.0 µM,99% (active)
same,growth inhibition,[1]; at 33.0 µM,99% (active)
same,growth inhibition,[1]; at 100.0 µM,94% (active)
same,growth inhibition,[2]; at 1.2 µM,1%
same,growth inhibition,[2]; at 3.7 µM,49%
same,growth inhibition,[2]; at 11.0 µM,100% (active)
same,growth inhibition,[2]; at 33.0 µM,99% (active)
same,growth inhibition,[2]; at 100.0 µM,96% (active)
same,growth inhibition,[3]; at 1.2 µM,27%
same,growth inhibition,[3]; at 3.7 µM,84% (active)
same,growth inhibition,[3]; at 11.0 µM,99% (active)
same,growth inhibition,[3]; at 33.0 µM,99% (active)
same,growth inhibition,[3]; at 100.0 µM,97% (active)
same,growth inhibition,[4]; at 1.2 µM,-2%
same,growth inhibition,[4]; at 3.7 µM,15%
same,growth inhibition,[4]; at 11.0 µM,99% (active)
same,growth inhibition,[4]; at 33.0 µM,99% (active)
same,growth inhibition,[4]; at 100.0 µM,97% (active)
same,growth inhibition,[5]; at 1.2 µM,-4%
same,growth inhibition,[5]; at 3.7 µM,40%
same,growth inhibition,[5]; [17],52%
same,growth inhibition,[5]; at 11.0 µM,99% (active)
same,growth inhibition,[5]; at 33.0 µM,99% (active)
same,growth inhibition,[5]; [18],97% (active)
same,growth inhibition,[5]; at 50.0 µM,87.3% (active)
same,growth inhibition,[5]; at 100.0 µM,94% (active)
same,growth inhibition,[6]; at 1.2 µM,-2%
same,growth inhibition,[6]; at 3.7 µM,6%
same,growth inhibition,[6]; [17],78% (active)
same,growth inhibition,[6]; at 11.0 µM,100% (active)
same,growth inhibition,[6]; at 33.0 µM,99% (active)
same,growth inhibition,[6]; [18],98% (active)
same,growth inhibition,[6]; at 50.0 µM,92.1% (active)
same,growth inhibition,[6]; at 100.0 µM,97% (active)
same,growth inhibition,[7]; at 1.2 µM,4%
same,growth inhibition,[7]; at 3.7 µM,54%
same,growth inhibition,[7]; at 11.0 µM,100% (active)
same,growth inhibition,[7]; at 33.0 µM,99% (active)
same,growth inhibition,[7]; at 100.0 µM,96% (active)
same,growth inhibition,[8]; [17],77% (active)
same,growth inhibition,[8]; [18],98% (active)
same,growth inhibition,[8]; at 50.0 µM,89.6% (active)
same,growth inhibition,[9]; at 1.2 µM,-4%
same,growth inhibition,[9]; at 3.7 µM,-13%
same,growth inhibition,[9]; at 11.0 µM,99% (active)
same,growth inhibition,[9]; at 33.0 µM,99% (active)
same,growth inhibition,[9]; at 100.0 µM,93% (active)
same,growth inhibition,[10]; [17],5%
same,growth inhibition,[10]; [18],97% (active)
same,growth inhibition,[10]; at 50.0 µM,87.6% (active)
same,growth inhibition,[11]; at 1.2 µM,-7%
same,growth inhibition,[11]; at 3.7 µM,29%
same,growth inhibition,[11]; [17],76% (active)
same,growth inhibition,[11]; at 11.0 µM,99% (active)
same,growth inhibition,[11]; at 33.0 µM,99% (active)
same,growth inhibition,[11]; [18],98% (active)
same,growth inhibition,[11]; at 50.0 µM,88.2% (active)
same,growth inhibition,[11]; at 100.0 µM,96% (active)
same,growth inhibition,[12]; at 1.2 µM,14%
same,growth inhibition,[12]; at 3.7 µM,90% (active)
same,growth inhibition,[12]; at 11.0 µM,100% (active)
same,growth inhibition,[12]; at 33.0 µM,100% (active)
same,growth inhibition,[12]; at 100.0 µM,97% (active)
same,growth inhibition,[13]; at 1.2 µM,-6%
same,growth inhibition,[13]; at 3.7 µM,66%
same,growth inhibition,[13]; at 11.0 µM,99% (active)
same,growth inhibition,[13]; at 33.0 µM,99% (active)
same,growth inhibition,[13]; at 100.0 µM,95% (active)
same,growth inhibition,[14]; at 1.2 µM,6%
same,growth inhibition,[14]; at 3.7 µM,38%
same,growth inhibition,[14]; at 11.0 µM,99% (active)
same,growth inhibition,[14]; at 33.0 µM,99% (active)
same,growth inhibition,[14]; at 100.0 µM,96% (active)
same,growth inhibition,[15]; [17],90% (active)
same,growth inhibition,[15]; [18],97% (active)
same,growth inhibition,[15]; at 50.0 µM,88.7% (active)
same,growth inhibition,[16]; at 1.2 µM,-7%
same,growth inhibition,[16]; at 3.7 µM,34%
same,growth inhibition,[16]; at 11.0 µM,99% (active)
same,growth inhibition,[16]; at 33.0 µM,99% (active)
same,growth inhibition,[16]; at 100.0 µM,96% (active)
